{
  "source": "the supplement of paper PMC12067926",
  "data": [
    {"compound": "CN(C)C(=O)Nc1ccc(Cl)c(Cl)c1", "assay": "relative growth (AUC of 72 h growth curve relative to DMSO control, dAUC) (ratio); higher = more growth (less inhibition), active = hit call of the paper", "conditions": "20 µM;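 active = growth AUC significantly below the DMSO wells by Dunnett test; inactive = the rest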", "protocol": "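Environmental bacterial isolates (Iceland stream sediment and Silwood Park soil) and whole stream-sediment communities were grown in LB from a 1:100 dilution with each pesticide at 20 µM (1% DMSO). A600 was read hourly for 72 h and the area under a spline-fitted growth curve (AUC) was computed. dAUC is the mean AUC of 3 biological replicates divided by the mean AUC of the DMSO controls. Significance was tested by Dunnett's test against the DMSO control.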", "values": [
      {"target": "Community 4", "relative growth": "1.09 (inactive)"},
      {"target": "Sphingomonas 2 (Sphingomonas sp.)", "relative growth": "1.04 (inactive)"},
      {"target": "Pseudomonas 4 (Pseudomonas peli)", "relative growth": "0.939 (inactive)"},
      {"target": "Pseudomonas 6 (Pseudomonas sp.)", "relative growth": "1.07 (inactive)"},
      {"target": "Arthrobacter 3 (Arthrobacter sp.)", "relative growth": "0.947 (inactive)"},
      {"target": "Hymenobacter 1 (Hymenobacter glaciei)", "relative growth": "1.02 (inactive)"},
      {"target": "Community 6", "relative growth": "1.03 (inactive)"},
      {"target": "Aeromonas 1 (Aeromonas sp. AE235)", "relative growth": "0.942 (inactive)"},
      {"target": "Oryzobacter 1 (Oryzobacter terrae)", "relative growth": "1.13 (inactive)"},
      {"target": "Aeromonas 2 (Aeromonas sobria)", "relative growth": "0.943 (inactive)"},
      {"target": "Rhizobium 1 (Rhizobium herbae)", "relative growth": "1.19 (inactive)"},
      {"target": "Carnobacterium 1 (Carnobacterium gallinarum)", "relative growth": "0.949 (inactive)"},
      {"target": "Pseudomonas 3 (Pseudomonas mandelii)", "relative growth": "1.02 (inactive)"},
      {"target": "Community 10", "relative growth": "1.05 (inactive)"},
      {"target": "Flavobacterium 2 (Flavobacterium succinicans)", "relative growth": "0.961 (inactive)"},
      {"target": "Neobacillus 1 (Neobacillus soli)", "relative growth": "0.899 (inactive)"},
      {"target": "Community 8", "relative growth": "1.11 (inactive)"},
      {"target": "Arthrobacter 1 (Arthrobacter humicola)", "relative growth": "0.944 (inactive)"},
      {"target": "Pseudomonas 2 (Pseudomonas vancouverensis)", "relative growth": "0.988 (inactive)"},
      {"target": "Flavobacterium 1 (Flavobacterium glaciei)", "relative growth": "0.999 (inactive)"},
      {"target": "Paenibacillus 1 (Paenibacillus castaneae)", "relative growth": "0.883 (inactive)"},
      {"target": "Aeromonas 3 (Aeromonas popoffii)", "relative growth": "0.977 (inactive)"},
      {"target": "Argrobacterium 1 (Agrobacterium sp.)", "relative growth": "0.867 (inactive)"},
      {"target": "Bacillus 1 (Bacillus foraminis)", "relative growth": "0.958 (inactive)"},
      {"target": "Microbacterium 1 (Microbacterium arborescens)", "relative growth": "1.03 (inactive)"},
      {"target": "Prolinoborus 1 (Prolinoborus fasciculus)", "relative growth": "0.957 (inactive)"},
      {"target": "Pseudomonas 1 (Pseudomonas baetica)", "relative growth": "1.03 (inactive)"},
      {"target": "Community 9", "relative growth": "1.04 (inactive)"},
      {"target": "Serratia 1 (Serratia sp. 2015-2462-01)", "relative growth": "0.942 (inactive)"},
      {"target": "Arthrobacter 2 (Arthrobacter humicola)", "relative growth": "0.977 (inactive)"},
      {"target": "Community 7", "relative growth": "1.23 (inactive)"},
      {"target": "Pseudomonas 5 (Pseudomonas baetica)", "relative growth": "1.02 (inactive)"}
    ]}
  ]
}
